# Hit rate of the full screen: of about 1,200 compounds, about 950 (79%) were called active.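 The calls were made as follows: active = signal rises and fitted curve reaches 40% activity at or below the top valid tested dose, in every replicate test; inconclusive = replicate tests give mixed calls; inactive = the rest, including activity in the opposite direction.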 The set was probably picked from earlier hits. The list is a sample of the results. Results with a measured potency or affinity are listed apart.
# Assay: Bmi1-luciferase reporter activators in mESC, dose response, esBAF inhibitor project, mouse embryonic stem cells, cherry-pick (AID 651717);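 also: luciferase knocked into Bmi1 locus with EF-1a renilla as cell number control; rising ratio signals esBAF inhibition which derepresses Bmi1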
# Details: firefly/renilla ratio, 24 h, stronger effect = higher value; at 35 µM unless noted
row,Structure (SMILES),max activity
1,C[C@@H]1CN([C@@H](C)CO)C(=O)c2c(c3ccccc3n2C)-c2ccccc2CO[C@H]1CN(C)C(=O)Nc1ccc2c(c1)OCO2,-5.95% [at 1.1 µM] (inactive)
2,C[C@@H]1CN([C@H](C)CO)C(=O)Cc2cc(NC(=O)C3CCCCC3)ccc2O[C@H]1CN(C)C(=O)Nc1ccc2c(c1)OCO2,7.16% [at 1.1 µM] (inactive)
3,C[C@H]1CN([C@@H](C)CO)C(=O)Cc2cc(NC(=O)C3CCCCC3)ccc2O[C@@H]1CN(C)C(=O)Nc1ccc2c(c1)OCO2,-4.16% [at 2.1 µM] (inactive)
4,C[C@H]1CN([C@@H](C)CO)C(=O)c2cccc(NS(=O)(=O)c3ccccc3)c2O[C@@H]1CN(C)C(=O)Nc1ccc2c(c1)OCO2,-33.5% [at 30 µM] (inactive)
5,COc1ccc2nc(N(CCN(C)C)C(=O)c3ccc4ncsc4c3)sc2c1,43.3% [at 8 µM] (inactive)
6,C[C@H]1CN([C@@H](C)CO)C(=O)c2cccc(NS(=O)(=O)c3ccccc3)c2O[C@H]1CN(C)C(=O)Nc1ccc2c(c1)OCO2,-6.71% (inactive)
7,COc1ccc(N(CC(=O)Nc2ccccc2C(N)=O)S(=O)(=O)c2ccc(C)c([N+](=O)[O-])c2)cc1,17% [at 16 µM] (inactive)
8,COc1ccc(NC(=O)N(C)C[C@H]2OCCCC[C@@H](C)Oc3ccc(NC(=O)Nc4ccc5c(c4)OCO5)cc3C(=O)N([C@H](C)CO)C[C@@H]2C)cc1,12.1% [at 8 µM] (inactive)
9,CCOc1ccc2nc(Cl)c(C3CC(c4ccco4)=NN3S(=O)(=O)c3ccccc3)cc2c1 (centres undefined),9.03% [at 1 µM] (inactive)
10,COC(=O)[C@H]1C[C@@]2(O)CN(S(=O)(=O)c3ccc(C)cc3)C[C@@]2(OC(=O)NCC2CCCCC2)C[C@H]1C(=O)OC,29.2% (inactive)
11,CC1CCN(c2nc3ccc(C(=O)NCCCN4CCCCC4C)cc3s2)CC1 (centres undefined),-33.5% [at 16 µM] (inactive)
12,C[C@@H]1CN([C@H](C)CO)C(=O)c2cc(NC(=O)Nc3ccc4c(c3)OCO4)ccc2O[C@@H](C)CCCCO[C@H]1CN(C)S(=O)(=O)c1cn(C)cn1,5.01% [at 1 µM] (inactive)
13,CC1=C(C(=O)OCc2ccccc2)C(c2ccc(Br)cc2)NC(=O)N1CCCCCC(=O)O (centres undefined),11.1% [at 16 µM] (inactive)
14,CSc1cccc(NC(=O)c2[nH]c(C)c(C(C)=O)c2C)c1,14.1% [at 8 µM] (inactive)
15,C[C@@H]1CCCCO[C@H](CN(C)C(=O)Nc2cccc3ccccc23)[C@H](C)CN([C@@H](C)CO)C(=O)c2cc(NC(=O)CCC(F)(F)F)ccc2O1,26.7% [at 1 µM] (inactive)
16,COc1ccc(-c2cc(C(=O)Nc3cc(OC)cc(C(=O)Nc4cccc(C(F)(F)F)c4)c3)[nH]n2)cc1,9.94% [at 4.2 µM] (inactive)
17,CCOC(=O)COc1c(OC)cc(Cl)cc1C1Nc2ccccc2C(=O)N1c1cccc(C)c1 (centres undefined),28.5% (inactive)
18,O=C(Nc1ccc(Cc2ccc(NC(=O)Nc3cccnc3)cc2)cc1)Nc1cccnc1,25.6% [at 16 µM] (inactive)
19,Cc1ccc(NCC(=O)N/N=C\C(Br)=C\c2ccccc2)cc1,8.26% [at 16 µM] (inactive)
20,CC=Cc1ccc2n(c1=O)C[C@H]1[C@H](CO)[C@@H](C(=O)Nc3ccc(-c4ccccc4)cc3)N(CC)[C@@H]21 (mixture of isomers),5.58% [at 0.26 µM] (inactive)

row,Structure (SMILES),max activity
1,CC=Cc1ccc2n(c1=O)C[C@@H]1[C@@H](CO)[C@H](C(=O)Nc3ccc(-c4ccccc4)cc3)N(C)[C@H]21 (mixture of isomers),-24.6% (inactive)
2,CC(=O)c1ccc(N(C(=O)Cc2c[nH]c3ccccc23)C(C(=O)NC2CCCCC2)c2cccs2)cc1 (centres undefined),-9.23% (inactive)
3,Cc1ccc2c(c1)Sc1ccccc1CC2=O,16.2% (inactive)
4,Cn1c(SCc2nc3ccccc3s2)nnc1-c1ccc2c(c1)OCO2,27.7% (inactive)
5,O=C1Nc2ccccc2N=C(c2ccc3c(c2)OCO3)C1N(CCc1ccccc1)C(=O)CSc1ncccn1 (centres undefined),-16.9% (inactive)
6,C[C@@H]1CN([C@@H](C)CO)C(=O)c2cc(NC(=O)Nc3ccc4c(c3)OCO4)ccc2O[C@@H](C)CCCCO[C@H]1CN(C)Cc1ccncc1,-10.2% [at 0.5 µM] (inactive)
7,Cc1ccc2nc(NC(=O)CCNS(=O)(=O)c3cccs3)sc2c1,37.2% (inactive)
8,CNC[C@@H]1OCCCC[C@H](C)Oc2ccc(NS(=O)(=O)c3ccc(C)cc3)cc2C(=O)N([C@H](C)CO)C[C@H]1C,-8.01% [at 1.1 µM] (inactive)
9,O=C1NC(Cc2ccc(O)cc2)c2nc3ccc(Br)cc3c(=O)n2-c2cc3ccccc3cc21 (centres undefined),6.63% [at 8 µM] (inactive)
10,C[C@@H]1CCCCO[C@@H](CN(C)Cc2ccncc2)[C@H](C)CN([C@@H](C)CO)C(=O)c2cc(NC(=O)Nc3ccc4c(c3)OCO4)ccc2O1,-10.3% [at 0.5 µM] (inactive)
11,Cc1ccc(NC(=O)c2ccccc2F)c(NC(=O)c2ccccc2F)c1,39.1% [at 16 µM] (inactive)
12,C[C@@H]1CN([C@H](C)CO)C(=O)c2cccc(NC(=O)Nc3ccc4c(c3)OCO4)c2O[C@H]1CN(C)S(=O)(=O)c1cccs1,36.7% [at 1 µM] (inactive)
13,CN(CC(=O)Nc1ccc(Cl)c(S(=O)(=O)N(C)C)c1)Cc1ccccc1,16.8% [at 1 µM] (inactive)
14,CN1C(=O)c2cc(NC(=O)c3ccc(C#N)cc3)ccc2OC[C@H]2O[C@@H](CC(=O)NC3Cc4ccccc4C3)CC[C@@H]21,-7.14% (inactive)
15,Cc1c(CC(C)C)nc(N)c(C#N)c1-c1ccccc1,8.97% [at 16 µM] (inactive)
16,CCc1ccc(C(=O)CN2C(=O)NC3(CCCCCC3)C2=O)cc1,32.8% (inactive)
17,CC1CC(C)(C)CC2(C1)NC(=O)N(CC(=O)OCC(=O)Nc1cc(S(=O)(=O)N3CCCCC3)ccc1Cl)C2=O (centres undefined),16.1% [at 0.5 µM] (inactive)
18,COc1ccc(C(=O)N2CCN(c3ccc(C(C)=O)cc3)CC2)cc1S(=O)(=O)N1CCCC1,26.7% [at 2.1 µM] (inactive)
19,COc1ccc(CCNC(=O)CSc2nc3ccsc3c(=O)n2Cc2ccccn2)cc1OC,23.9% (inactive)

# From PubChem BioAssay AID651717 (Broad Institute, 2012)
